How the values were obtained:
Experiment in all cases: PBM binding z-score (relative to random genomic background probes); higher = stronger binding; sequences stand for … in GC…GCGATTGACAGCGTAGAATGAAGG
[1] = system: FXR:RXRa (NR concentration 270 nM, RXRa partner concentration 90 nM)
Procedure, shortened: (§1)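 For binding z-scores, the reference was random background probes on custom Agilent 4×180K protein-binding microarrays. These arrays were incubated 1 h with ligand-free nuclear receptor dimers in PBS pH 7.4, 2% milk, 0.02% Triton X-100, 1 mM DTT, 0.2 mg/mL BSA and 0.4 mg/ml salmon testes DNA. Fluorescence was scanned after antibody detection of each partner (one per run) and regression-normalized.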

[2] = system: LXRa:RXRa (NR concentration 270 nM, RXRa partner concentration 90 nM)
Procedure, shortened: as §1

[3] = system: LXRa homodimer (NR concentration 270 nM)
Procedure, shortened: as §1

[4] = system: LXRb:RXRa (NR concentration 270 nM, RXRa partner concentration 90 nM)
Procedure, shortened: as §1

[5] = system: LXRb homodimer (NR concentration 270 nM)
Procedure, shortened: as §1

[6] = system: PPARa:RXRa (NR concentration 270 nM, RXRa partner concentration 90 nM)
Procedure, shortened: as §1

[7] = system: PPARg:RXRa (NR concentration 180 nM, RXRa partner concentration 90 nM)
Procedure, shortened: as §1

[8] = system: PPARg:RXRa 270nM:90nM, anti-RXR (NR concentration 270 nM, RXRa partner concentration 90 nM)
Procedure, shortened: as §1

[9] = system: PPARg:RXRa 30nM:10nM, anti-RXR (NR concentration 30 nM, RXRa partner concentration 10 nM)
Procedure, shortened: as §1

[10] = system: PPARg:RXRa 90nM:30nM, anti-RXR (NR concentration 90 nM, RXRa partner concentration 30 nM)
Procedure, shortened: as §1

[11] = system: PPARg:RXRa DBDmut IVT, anti-RXR (DBD mutation: RXRa K156A/R161A, NR concentration 270 nM, RXRa partner concentration 90 nM)
Procedure, shortened: as §1

[12] = system: PPARg:RXRa IVT, anti-PPARg (NR concentration 270 nM, RXRa partner concentration 90 nM)
Procedure, shortened: as §1

[13] = system: PPARg DBDmut:RXRa IVT, anti-PPARg (DBD mutation: PPARg1 K132A/R137A, NR concentration 270 nM, RXRa partner concentration 90 nM)
Procedure, shortened: as §1

[14] = system: PPARg DBDmut IVT, anti-PPARg (DBD mutation: PPARg1 K132A/R137A, NR concentration 270 nM)
Procedure, shortened: as §1

[15] = system: PPARg homodimer (NR concentration 180 nM)
Procedure, shortened: as §1

[16] = system: PXR:RXRa (NR concentration 270 nM, RXRa partner concentration 90 nM)
Procedure, shortened: as §1

[17] = system: PXR homodimer (NR concentration 270 nM)
Procedure, shortened: as §1

[18] = system: RARa:RXR (NR concentration 270 nM, RXRa partner concentration 90 nM)
Procedure, shortened: as §1

[19] = system: RARa homodimer (NR concentration 270 nM)
Procedure, shortened: as §1

[20] = system: RARb:RXRa (NR concentration 270 nM, RXRa partner concentration 90 nM)
Procedure, shortened: as §1

For TAGCCTAGGTAATGGGCCAGTATACCACGCGAAC, the PBM binding z-score [1] was -0.654, the PBM binding z-score [2] was -0.856 and the PBM binding z-score [3] was -0.526. The PBM binding z-score [4] was -0.351, the PBM binding z-score [5] was -0.976 and the PBM binding z-score [6] was -0.193. For the same sequence, the PBM binding z-score [7] was 0.503, the PBM binding z-score [8] was 0.264 and the PBM binding z-score [9] was -0.0812. The PBM binding z-score [10] was -0.179, the PBM binding z-score [11] was -0.319 and the PBM binding z-score [12] was 0.78. For the same sequence, the PBM binding z-score [13] was -0.42, the PBM binding z-score [14] was -0.561 and the PBM binding z-score [15] was -0.148. It also gave a PBM binding z-score [16] of -0.351, a PBM binding z-score [17] of -0.609 and a PBM binding z-score [18] of -0.221. For the same sequence, the PBM binding z-score [19] was -0.573 and the PBM binding z-score [20] was -0.295.
For TCTGCTAGGTCAACGATGGTCAGCTATTCTGCTA, the PBM binding z-score [1] was 3.16, the PBM binding z-score [2] was 2.62 and the PBM binding z-score [3] was -0.457. The PBM binding z-score [4] was 1.39, the PBM binding z-score [5] was -0.158 and the PBM binding z-score [6] was 3.15. It also gave a PBM binding z-score [7] of 2.42, a PBM binding z-score [8] of 2.96 and a PBM binding z-score [9] of 2. For the same sequence, the PBM binding z-score [10] was 2.29, the PBM binding z-score [11] was 4.2 and the PBM binding z-score [12] was 4.42. It also gave a PBM binding z-score [13] of 0.0784, a PBM binding z-score [14] of 0.733 and a PBM binding z-score [15] of 0.972. It also gave a PBM binding z-score [16] of 1.41, a PBM binding z-score [17] of -1.08 and a PBM binding z-score [18] of 2.24. The PBM binding z-score [19] was -0.753 and the PBM binding z-score [20] was 4.11.
With TGAATGAGGTTATAAGAGCAGGGAACGTTGCAAA the PBM binding z-score [1] was 1.63, the PBM binding z-score [2] was 1.78 and the PBM binding z-score [3] was -0.152. For the same sequence, the PBM binding z-score [4] was 0.923, the PBM binding z-score [5] was -0.0285 and the PBM binding z-score [6] was 2.86. It also gave a PBM binding z-score [7] of 1.32, a PBM binding z-score [8] of 2.13 and a PBM binding z-score [9] of 0.717. It also gave a PBM binding z-score [10] of 1.52, a PBM binding z-score [11] of 1.21 and a PBM binding z-score [12] of 1.65. The PBM binding z-score [13] was 0.835, the PBM binding z-score [14] was 0.627 and the PBM binding z-score [15] was 0.672. For the same sequence, the PBM binding z-score [16] was 0.661, the PBM binding z-score [17] was -0.193 and the PBM binding z-score [18] was 1.39. For the same sequence, the PBM binding z-score [19] was 0.226 and the PBM binding z-score [20] was 1.29.
CTCGAAAGGTCGTGCTCAGGTGAATATACCAAAC showed a PBM binding z-score [1] of 5.33, a PBM binding z-score [2] of 4.19 and a PBM binding z-score [3] of 0.375. For the same sequence, the PBM binding z-score [4] was 3.82, the PBM binding z-score [5] was 0.534 and the PBM binding z-score [6] was 5.05. The PBM binding z-score [7] was 2.81, the PBM binding z-score [8] was 3.84 and the PBM binding z-score [9] was 1.1. The PBM binding z-score [10] was 2.6, the PBM binding z-score [11] was 0.879 and the PBM binding z-score [12] was 2.15. The PBM binding z-score [13] was 0.682, the PBM binding z-score [14] was 0.68 and the PBM binding z-score [15] was 1.34. For the same sequence, the PBM binding z-score [16] was 3.6, the PBM binding z-score [17] was 0.506 and the PBM binding z-score [18] was 4.28. The PBM binding z-score [19] was 0.678 and the PBM binding z-score [20] was 3.92.
CAAACTAGATCACAGAGGTCAAAGTCCGTGCGTA was tested, and the PBM binding z-score [1] was 4.82, the PBM binding z-score [2] was 5.45 and the PBM binding z-score [3] was 6.08. For the same sequence, the PBM binding z-score [4] was 5.22, the PBM binding z-score [5] was 2.14 and the PBM binding z-score [6] was 5.26. For the same sequence, the PBM binding z-score [7] was 4.26, the PBM binding z-score [8] was 4.86 and the PBM binding z-score [9] was 2.01. The PBM binding z-score [10] was 4.09, the PBM binding z-score [11] was 3.96 and the PBM binding z-score [12] was 4.36. The PBM binding z-score [13] was 1, the PBM binding z-score [14] was 1.1 and the PBM binding z-score [15] was 4.38. For the same sequence, the PBM binding z-score [16] was 5.76, the PBM binding z-score [17] was 2.93 and the PBM binding z-score [18] was 6.13. For the same sequence, the PBM binding z-score [19] was 2.65 and the PBM binding z-score [20] was 4.05.
For TCATATAGGTAAATGCCAGGTGAAAGTCCGATCT, the PBM binding z-score [1] was 1.31, the PBM binding z-score [2] was 1.12 and the PBM binding z-score [3] was 0.378. The PBM binding z-score [4] was 0.902, the PBM binding z-score [5] was 0.0242 and the PBM binding z-score [6] was 1.62. For the same sequence, the PBM binding z-score [7] was 0.873, the PBM binding z-score [8] was 2.48 and the PBM binding z-score [9] was 3.67. The PBM binding z-score [10] was 3.1, the PBM binding z-score [11] was 4.32 and the PBM binding z-score [12] was 2.79. For the same sequence, the PBM binding z-score [13] was 1.11, the PBM binding z-score [14] was 0.542 and the PBM binding z-score [15] was 0.867. For the same sequence, the PBM binding z-score [16] was 0.553, the PBM binding z-score [17] was 0.292 and the PBM binding z-score [18] was 1.21. It also gave a PBM binding z-score [19] of 0.678 and a PBM binding z-score [20] of 0.624.
CCAGACAGGTGAGAAAGTAACTCAGCCTCGATTA showed a PBM binding z-score [1] of -0.0524, a PBM binding z-score [2] of 0.0409 and a PBM binding z-score [3] of 0.0347. The PBM binding z-score [4] was 0.0309, the PBM binding z-score [5] was -0.167 and the PBM binding z-score [6] was 0.206. The PBM binding z-score [7] was 0.1, the PBM binding z-score [8] was -0.203 and the PBM binding z-score [9] was -0.427. It also gave a PBM binding z-score [10] of -0.273, a PBM binding z-score [11] of 0.811 and a PBM binding z-score [12] of 0.252. It also gave a PBM binding z-score [13] of -0.222, a PBM binding z-score [14] of -0.131 and a PBM binding z-score [15] of 0.452. The PBM binding z-score [16] was -0.35, the PBM binding z-score [17] was 0.307 and the PBM binding z-score [18] was 0.117. The PBM binding z-score [19] was 0.86 and the PBM binding z-score [20] was 0.141.

From the supplement of paper PMC6555819
